From PubChem BioAssay
3T3 cytotox = NIH 3T3 cell cytotoxicity. NIH 3T3 viability, CellTiter-Glo ATP luminescence, 48-72 h. Potency, µM (titrated, usually from 96.7 µM), inactives show at the top dose activity change, negative = cytotoxicity, most hits filed as inhibitors. actives 4.3% (n = 94,000). AID 1345082; further: nearly all actives have a fitted effect of over 55% in size
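Cytotoxicity is measured as loss of cellular ATP: NIH 3T3 cells (400/well) are exposed to compound for 48 or 72 hr at 37 °C, then CellTiter-Glo luminescence is imaged after 10 min at room temperature.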
NPR1 antag = human Npr1 receptor antagonism | P16066 | HEK293 hNpr1 GloSensor cGMP, ANP-stimulated luminescence | Potency, µM (doses to about 46.3 µM), without a hit: at the top dose activity change, negative = inhibition, usual class: inhibitors | actives 1.6% (n = 76,000) | AID 1347048; calls by dose curve; further: nearly all actives have a fitted effect of over 60% in size
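HEK293 cells stably expressing human Npr1 and cGMP GloSensor pGS-40F, loaded 2 h with 2% GloSensor reagent, given compound 30 min at room temperature. Luminescence read before and 20 min after 0.1 nM hNppA.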
HEK cytotox = HEK 293 cell cytotoxicity | Potency, µM (highest dose often 115 µM), without a hit: at the highest dose activity change, negative = cytotoxicity, usual class: inhibitors | HEK 293 viability, ATP luminescence (CellTiter-Glo), 48-72 h | AID 1345083 | actives 6.6% (n = 94,000); further: nearly all actives have a fitted effect of over 60% in size
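ATP-coupled CellTiter-Glo luminescence served as viability read-out, recorded 10 min after reagent addition at room temperature. HEK 293 cells, 250 cells/well, had been incubated with pintool-transferred compound for 48 or 72 hr at 37 degree Celsius.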
Luciferase inh = inhibitors of firefly (Photinus pyralis) luciferase. P08659. purified P. pyralis luciferase, luminescence, biochemical. actives 2.5% (n = 76,000). AID 1347043. Potency, µM (titrated, usually from 115 µM), actives largely listed as inhibitors; further: nearly all actives have a fitted effect of over 65% in size
Target sequence (P08659 whole entry, looked up): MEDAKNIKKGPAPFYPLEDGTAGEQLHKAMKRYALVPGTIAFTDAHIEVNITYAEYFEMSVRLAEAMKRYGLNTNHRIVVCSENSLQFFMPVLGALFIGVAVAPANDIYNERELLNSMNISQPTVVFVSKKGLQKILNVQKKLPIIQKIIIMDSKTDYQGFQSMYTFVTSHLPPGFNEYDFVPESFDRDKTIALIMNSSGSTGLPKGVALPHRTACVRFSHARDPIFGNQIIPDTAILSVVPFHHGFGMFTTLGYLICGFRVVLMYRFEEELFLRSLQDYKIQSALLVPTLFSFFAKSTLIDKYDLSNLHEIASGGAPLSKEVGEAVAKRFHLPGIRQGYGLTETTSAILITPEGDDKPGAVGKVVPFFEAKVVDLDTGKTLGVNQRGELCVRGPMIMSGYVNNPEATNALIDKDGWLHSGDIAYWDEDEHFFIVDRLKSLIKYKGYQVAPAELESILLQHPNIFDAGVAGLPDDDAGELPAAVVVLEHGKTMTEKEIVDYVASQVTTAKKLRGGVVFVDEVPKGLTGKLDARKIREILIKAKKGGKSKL
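Luminescence read by CCD imaging after purified firefly luciferase (10nM final) was added to substrate buffer holding 10uM D-luciferin and 10uM ATP, pH 7.5, pre-dosed with compound.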
HEK293 viab = counter-screen for SNCA expression inhibitors: cell viability; Potency, µM (doses to about 57.1 µM), without a hit: top-dose activity change, negative = cytotoxicity, actives largely listed as cytotoxic; HEK-293-SNCA-luc viability, GF-AFC fluorescence, 24 h; actives 0.12% (n = 150,000);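 further: 0% = DMSO-treated cells and -100% = medium-only wells without cells; nearly all actives have a fitted effect of over 30% in size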
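Cytotoxicity counterscreen: after 24 h compound treatment of genome-edited SNCA-luciferase HEK-293 cells, live-cell protease substrate GF-AFC read by fluorescence after 30 min; activity scaled between DMSO (0%) and medium-only (-100%), curves Hill-fitted.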
SNCA expr inhib = inhibitors of alpha-synuclein (SNCA) gene expression. AID 1671194. HEK-293 SNCA-luciferase knock-in, luminescence, 24 h. actives 0.17% (n = 140,000). Potency, µM (highest dose often 57.2 µM), for inactives: at the top dose activity change, negative = inhibition, usual class: inhibitors;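 further: plate controls were DMSO cells for no effect and cell-free wells for full effect; nearly all actives have a fitted effect of over 45% in size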
Active calls of the source: *; i = inactive; ? = inconclusive; . = no result given; ! = a repeat was not active; [ ] = dose if it differs, or a comment. The list is not random: actives were taken first. Their share in the collection is about 7.4%. Unless noted, the call rests on the fitted dose curve; in most records, active means well fitted curve in the direction sought with a large enough effect; inconclusive means small, poorly fitted or top-dose-only effect, or another doubt; inactive means no such curve, though single readings can be large; an effect the other way counts as inactive or inconclusive. Unless noted, on the % scale 0 is the no-effect control and ±100 the full control effect; potency means the concentration at half of the fitted maximal effect.

SMILES	3T3 cytotox	NPR1 antag	HEK cytotox	Luciferase inh	HEK293 viab	SNCA expr inhib
COCCCNC(=O)C1CCCN(c2nccc(Nc3ccccc3F)n2)C1 (stereo not given)	?	.	?	.	-4%[12.5 µM]	-29%
CC(C)C[C@@H]1N[C@H](C(=O)N2CCC(O)(c3ccccc3)CC2)Cc2cn(C)c3cccc1c23	32µM*	-1%	?	i	-15%	?
Cc1cc(S(=O)(=O)N2CC(C(=O)NC3CCCCC3)C3(CCOCC3)C2)ccc1F (stereo not given)	-23%	5%	-8%	i	-11%	-15%
COCCNc1cc(-c2noc([C@@H]3CCCN3CC(C)C)n2)ccn1	?	-4%[70.6 µM]	?	i	-25%[87.6 µM]	7%[87.6 µM]
OC[C@H]1CCN(c2ccnc3c(C(F)(F)F)cccc23)C[C@H]1O	-4%	-1%	?	i	1%	-2%
Cc1nn(-c2ccc(C(F)(F)F)cc2)c(C)c1[C@@H]1C=C[C@@H](NC(=O)CC(C)(C)CC(=O)O)C1	?	1%	-20%	i	4%	16%
CC(C)N1C[C@H](O)C[C@H]1c1nc(-c2ccc3c(c2)OCO3)no1	-30%[174 µM]	0%[70.6 µM]	-23%[172 µM]	40µM*	1%[87.6 µM]	111%[87.6 µM]
Cc1ccccc1C(=O)N1CCN(c2cc(-c3cccs3)[nH]n2)CC1	?	-4%	?	i	6%	6%
COCc1cc(C[C@@H]2C[C@H](NS(C)(=O)=O)C2(C)C)no1	5%[138 µM]	4%[70.6 µM]	3%[172 µM]	i	2%[87.6 µM]	-3%[87.6 µM]
O=C(Cc1cccc(C(F)(F)F)c1)N1CCCc2ncc(C(=O)N3CCCC[C@@H]3c3ccccc3)cc21	?	?	79µM*	i	?	-21%
COc1ccc(C(=O)N[C@@H]2C=C[C@@H](c3c(C)nn(-c4ccccc4)c3C)C2)cc1	?	-8%[70.6 µM]	?	i	-18%[87.6 µM]	-6%[87.6 µM]
O=C(c1ccoc1)N1CC(Oc2cccc(-c3nc(-c4ccccc4)no3)c2)C1	?	5%	?	?	-10%	32%
CN(C)c1ccc(-c2nnc([C@H]3CCN(C(=O)c4ccccn4)C3)o2)cc1	-12%[174 µM]	-15%[70.6 µM]	?	20µM*	1%[87.6 µM]	144%[87.6 µM]
O=C(CCC1CCN(c2cc(NC3CC3)ncn2)CC1)NCc1cc(F)cc(F)c1	?	?	?	?	10%	4.5µM*
COc1ccc(CN2CCCC3(CC(c4ccccc4)=NO3)C2)cc1 (stereo not given)	-24%	.	?	.	-1%	16%
O=C(NCCc1ccncc1)c1coc(COc2ccc(F)cc2Cl)n1	?	-10%	32µM*	i	5%	?
COc1ccc(OC)c(NC(=O)CN2C(=O)NC(c3ccc(Cl)cc3)C3=C2COC3=O)c1 (stereo not given)	?	-1%	?	i	-3%	-30%
Cc1nn2c(c1-c1ccnn1C(C)C)N(Cc1ccc(O)cc1)CCC2	?	-7%[70.6 µM]	?	i	6%[87.6 µM]	6%[87.6 µM]
O=C(NCC1CC1)c1csc(N2CCN(c3ccccc3F)CC2)n1	13µM*	-24%	35µM*	i	-8%	?
CCC(CC)C(=O)N1CCC2(CC1)CC(N(Cc1ccc(F)cc1)C1CC1)CCO2 (stereo not given)	?	-24%	40µM*	i	5%	-27%
CCc1nc2nccc(-c3cc(OC)c(OC)c(OC)c3)n2n1	?	-3%	-27%	i	8%	9%
Cc1ccc(C)c(NC(=O)C2CCN(c3cc(C(F)(F)F)ncn3)CC2)c1	?	-21%	?	i	0%	-20%
CC(=O)N1CCN(C(=O)c2cc(-c3cccc(C(F)(F)F)c3)nc3c2cnn3C)CC1	?	.	-19%	.	5%	-9%
CC(=O)Nc1ccc(CN(C)Cc2ccccc2C(F)(F)F)cc1	?	-4%[70.6 µM]	89µM*	i	-13%[87.6 µM]	10%[87.6 µM]
Fc1ccc2oc([C@H]3CCN(Cc4ccc(F)c(F)c4)C3)nc2c1	-26%[138 µM]	2%[70.6 µM]	?	i	6%[87.6 µM]	-22%[87.6 µM]
SMILES	3T3 cytotox	NPR1 antag	HEK cytotox	Luciferase inh	HEK293 viab	SNCA expr inhib
c1ccc(Oc2cc3c(cn2)NCCN(Cc2ccsc2)C3)cc1	-23%[138 µM]	4%[70.6 µM]	?	i	6%[87.6 µM]	11%[87.6 µM]
COCCCNC(=O)c1nc2sccn2c1-c1cccnc1	-5%[138 µM]	.	1%[172 µM]	.	2%[87.6 µM]	6%[87.6 µM]
COc1ccc([C@H]2C[C@@H](O)[C@@H](O)[C@@H]2NC(=O)c2cc3ccccc3s2)cc1	?	?	79µM*	i	-15%[87.6 µM]	2%[87.6 µM]
Clc1ccc(-c2cnc3n[nH]c(-c4ccccc4)c3n2)cc1	28µM*	-11%[70.6 µM]	79µM*	i	-20%[87.6 µM]	?
COc1ccc(F)cc1-c1ccc(CN2CCCCC2C(=O)NC(C)CCc2ccccc2)cc1 (stereo not given)	?	.	25µM*	.	.	.
Oc1cccc(-c2cc(-c3cccnc3)c3cncn3c2)c1	25µM*	-27%[70.6 µM]	56µM*	?	-8%[87.6 µM]	?
COc1ccc(CN2CC[C@H](c3nc4ccc(OC)cc4[nH]3)C2)cc1	?	-4%[70.6 µM]	?	?	-7%[87.6 µM]	16%[87.6 µM]
Cc1ccc2c(n1)N(C)[C@H](CO)CCN(Cc1ccc(C(C)C)cc1)C2	?	-16%[70.6 µM]	63µM*	i	0%[87.6 µM]	19%[87.6 µM]
Cc1ccc(-c2cc(N3CCC(CNC(=O)c4n[nH]c5c4CCCC5)CC3)n[nH]2)cc1	28µM*	?	?	?	-25%	?
N#Cc1cccc(CN2CC[C@@H]3OCC(=O)N(Cc4ccccc4)[C@H]3CC2)c1	?	-15%[70.6 µM]	100µM*	i	-16%[87.6 µM]	-18%[87.6 µM]
CCN(CC)CCNC(=O)c1ccc2nc(-c3ccccc3)c(-c3ccc(CN4CCC(n5c(=O)[nH]c6ccccc65)CC4)cc3)nc2c1	.	.	.	.	15µM*!	?
COC(=O)C1=C(C)NC(=O)NC1c1cccs1 (stereo not given)	-8%	1%	5%	i	-4%	-27%
COc1ccc(F)cc1-c1ccc(CN2CCC(NC(=O)c3ccc(C(F)(F)F)cc3)C2)cc1 (stereo not given)	?	.	20µM*	.	.	.
Cc1nn2c(c1-c1ccccc1OCc1ccccc1)N(Cc1cccc(O)c1)CCC2	25µM*	?	28µM*	i	-21%[87.6 µM]	?
CO[C@@H]1COCC[C@H]1NC(=O)CCSc1ccc2c(c1)OCCO2	-2%	3%	-15%	i	2%	-26%
O=[S+]([O-])(NC1CCCN(Cc2ccc(-c3cncnc3)cc2)C1)c1cccs1 (stereo not given)	?	.	?	.	6%[12.5 µM]	-7%
